Results as given in PubChem BioAssay.

Experiment: modulation of C. elegans fzo-1 (AID 1259413);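 also: fzo-1 mutant C. elegans worms in liquid wells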
Conditions: C. elegans fzo-1 modulator screen, mean read-out; active compounds read high; call rule not given here

Mean signal, inactive:
C=C1/C(=C\C=C2/CCCC3(C)[C@@H]([C@H](C)/C=C/[C@@H](O)C4CC4)CC[C@@H]23)C[C@@H](O)C[C@@H]1O (stereo not given in full) 277
C#C[C@]1(O)CC[C@H]2[C@@H]3[C@H](C)CC4=C(CCC(=O)C4)[C@H]3CCC21C (stereo not given in full) 249
OC[C@H]1O[C@@H](n2cnc3c(N[C@H]4CCC[C@@H]4O)ncnc32)[C@@H](O)C1O (stereo not given in full) 261
CC12C=CC(=O)C=C1CC[C@@H]1[C@@H]2[C@@H](O)CC2(C)[C@H]1CC[C@]2(O)C(=O)COC(=O)CCC(=O)O (stereo not given in full) 283
OC[C@H]1O[C@@H](n2cnc3c(NC4CCCC4)nc(Cl)nc32)[C@@H](O)C1O (stereo not given in full) 256
CC(=O)OC12CO[C@@H]1C[C@H](O)[C@@]1(C)C(=O)[C@H](O)C3=C(C)[C@@H](OC(=O)[C@H](O)[C@@H](NC(=O)OC(C)(C)C)c4ccccc4)CC(O)([C@@H](OC(=O)c4ccccc4)[C@H]21)C3(C)C (stereo not given in full) 256
C[C@@H]1C[C@H]2[C@@H]3C[C@H](F)C4=CC(=O)C(Cl)=CC4(C)[C@@]3(F)[C@@H](O)CC2(C)[C@@]1(O)C(=O)CO (stereo not given in full) 273
CC12CC[C@@H]3c4ccc(O)cc4CC[C@H]3[C@@H]1CC[C@@H]2O (stereo not given in full) 233
CC12CC[C@@H]3c4ccc(OS(=O)(=O)O)cc4CC[C@H]3[C@@H]1CCC2=O (stereo not given in full) 260
C/C=C1/[C@H]2C=C(C)C[C@]1(N)c1ccc(=O)[nH]c1C2 229
C#C[C@]1(O)CC[C@H]2[C@@H]3CCc4cc(O)ccc4[C@H]3CCC21C (stereo not given in full) 242
CC(=O)O[C@H]1C[C@@H]2CC[C@@H]3[C@H](CCC4(C)[C@H]3C[C@H]([N+]3(C)CCCCC3)[C@@H]4OC(C)=O)C2(C)C[C@@H]1N1CCCCC1 (stereo not given in full) 285
CCC(=O)O[C@]1(C(=O)SCF)[C@H](C)C[C@H]2[C@@H]3C[C@H](F)C4=CC(=O)C=CC4(C)[C@@]3(F)[C@@H](O)CC21C (stereo not given in full) 245
C=CC[C@@H]1/C=C(\C)C[C@H](C)C[C@H](OC)[C@H]2OC(O)(C(=O)C(=O)N3CCCC[C@H]3C(=O)O[C@H](/C(C)=C/[C@@H]3CC[C@@H](O)[C@H](OC)C3)[C@H](C)[C@@H](O)CC1=O)[C@H](C)C[C@@H]2OC 274
CC(C)(C)NC(=O)[C@H]1CC[C@H]2[C@@H]3CC[C@H]4NC(=O)C=CC4(C)[C@H]3CCC12C (stereo not given in full) 247
CCOC(=O)O[C@]1(C(=O)OCCl)CC[C@H]2[C@@H]3CCC4=CC(=O)C=CC4(C)[C@H]3[C@@H](O)CC21C (stereo not given in full) 256
C[C@@H]1C[C@H]2[C@@H]3CCC4=CC(=O)C=CC4(C)[C@@]3(F)[C@@H](O)CC2(C)[C@H]1C(=O)CO (stereo not given in full) 245
CC(=O)O[C@]1(C(C)=O)CC[C@H]2[C@@H]3C=C(C)C4=CC(=O)CCC4(C)[C@H]3CCC21C (stereo not given in full) 261
C#C[C@]1(O)CC[C@H]2[C@@H]3CCC4=CC(=O)CC[C@@H]4[C@H]3CCC21CC (stereo not given in full) 225
CC(=O)[C@H]1CC[C@H]2[C@@H]3CCC4=CC(=O)CCC4(C)[C@H]3CCC12C (stereo not given in full) 279
N[C@@H](C(=O)N[C@@H]1C(=O)N2C(C(=O)O)=C(CSC3CNNN3)CS[C@H]12)c1ccc(O)cc1 (stereo not given in full) (tested in a mixture with another compound) 239
CO[C@H]1C=CO[C@@]2(C)Oc3c(C)c(O)c4c(O)c(c(/C=N/N5CCN(C6CCCC6)CC5)c(O)c4c3C2=O)NC(=O)/C(C)=C\C=C[C@H](C)[C@H](O)[C@@H](C)[C@@H](O)[C@@H](C)[C@H](OC(C)=O)[C@@H]1C 288
C#C[C@]1(O)CC[C@H]2[C@@H]3CCc4cc(OC)ccc4[C@H]3CCC21C (stereo not given in full) 241
COc1cc(CNC(=O)CCCC/C=C\C(C)C)ccc1O 250
C=C1/C(=C\C=C2/CCCC3(C)[C@@H]([C@H](C)CCCC(C)(C)O)CC[C@@H]23)C[C@@H](O)C[C@@H]1O (stereo not given in full) 260
C=CC1=C(C(=O)O)N2C(=O)[C@@H](NC(=O)/C(=N/OCC(=O)O)c3csc(N)n3)[C@H]2SC1 257
CC#C[C@]1(O)CC[C@H]2[C@@H]3CCC4=CC(=O)CCC4=C3[C@@H](c3ccc(N(C)C)cc3)CC21C (stereo not given in full) 225
CC12CCC(=O)C=C1CC[C@@H]1[C@@H]2[C@@H](O)CC2(C)[C@@H](C(=O)CO)CC[C@@H]12 (stereo not given in full) 250
CC[C@H]1OC(=O)[C@H](C)C(=O)[C@H](C)[C@@H](O[C@@H]2O[C@H](C)C[C@H](N(C)C)[C@H]2O)[C@](C)(OC)C[C@@H](C)C(=O)[C@H](C)[C@@H]2N(CCCCn3cnc(-c4cccnc4)c3)C(=O)OC21C (stereo not given in full) 205
CO[C@H]1C=CO[C@@]2(C)Oc3c(C)c(O)c4c(O)c(c5c(nc6cc(C)ccn65)c4c3C2=O)NC(=O)/C(C)=C\C=C[C@H](C)[C@H](O)[C@@H](C)[C@@H](O)[C@@H](C)[C@H](OC(C)=O)[C@@H]1C 289
